Tau FP inhib – qHTS for Inhibitors of Tau Fibril Formation, Fluorescence Polarization; Microtubule-associated protein tau (Homo sapiens), P10636; K18 P301L tau heparin fibrillization, Alexa594 FP, 6 h; 280,000 compounds, 0.39% hits; Potency, µM (titrated, usually from 57.7 µM), for the others: at the top dose activity, negative = inhibition, hits mostly inhibitors; further: potency means the concentration at half of the fitted maximal effect; nearly all actives have a fitted effect of over 55% in size
Target sequence (P10636 561-689 P618L limits assumed): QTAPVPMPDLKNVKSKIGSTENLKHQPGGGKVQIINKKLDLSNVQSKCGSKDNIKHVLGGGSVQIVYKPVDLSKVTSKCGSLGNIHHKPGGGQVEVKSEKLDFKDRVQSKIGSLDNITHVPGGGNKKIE
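Human tau K18 […] P301L fragment, 15 uM unlabeled plus 0.24 uM Alexa 594-labeled tau (final), with compound and 20 uM heparin in 100 mM sodium acetate pH 7; 6 hr at 37 C, then Alexa 594 FP read.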
PNC inhibitor – High Content Assay for Compounds that inhibit the Assembly of the Perinucleolar Compartment; PC3M PTB-GFP, PNC prevalence imaging, 16 h; active compounds read low; activity change (PNC), negative = inhibition, % at 10 µM; 140,000 compounds, 3.1% hits; AID 2417, 2010;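 active means readout at or below -70, meaning at least 70% loss of cells showing the perinucleolar compartment, a nuclear body marking cancer cells; inconclusive means readout between -30 and a set limit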;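 further: plate controls were DMSO wells for no effect and camptothecin positive control wells for full effect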
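Compounds are pinned in duplicate onto adhered PC3M cells stably expressing GFP-tagged PTB and incubated 16 h at 37 C. Cells are then fixed, nuclei stained with Hoechst, and PNC-positive cells counted.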
TR SRC2 fluor cs – Total Fluorescence Counterscreen for Inhibitors of the Interaction of Thyroid Hormone Receptor and Steroid Receptor Coregulator 2; TRb/SRC2 Texas Red total fluorescence interference; 280,000 compounds, 0.29% hits; Potency, µM (top dose mostly 106 µM), for the others: top-dose fluorescence change, negative = quenching; AID 1479, 2009; active means well fitted curve in either direction with a large enough effect; inconclusive means small, poorly fitted or top-dose-only effect; further: potency means the concentration at half of the fitted maximal effect
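Human TRb ligand-binding domain at 0.6 uM with 20 nM Texas Red SRC2 peptide in Tris buffer containing 1 uM T3 and 5% DMSO, incubated with compound 5 h at ambient temperature. Total fluorescence (555/632 nm) calculated as parallel + 2 × perpendicular.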
Tau fluor cs – Counterscreen qHTS for Inhibitors of Tau Fibril Formation, Fluorescence Polarization; AID 1463, 2008; tau K18 P301L Alexa594 fluorescence, heparin fibrillization; Potency, µM (top dose mostly 57.7 µM), for inactives: top-dose activity change, negative = decrease; 280,000 compounds, 0.93% hits; further: potency means the concentration at half of the fitted maximal effect; nearly all actives have a fitted effect of over 55% in size
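Human K18 P301L tau (15 uM unlabeled plus 0.24 uM Alexa 594-labeled, final) in 100 mM sodium acetate pH 7 was mixed with compound and 20 uM heparin and incubated 6 hr at 37 C.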
Tau ThT inhib – qHTS for Inhibitors of Tau Fibril Formation, Thioflavin T Binding. AID 1460, 2008. recombinant tau K18 P301L (four-repeat tau fragment), heparin-induced fibrillization, ThT fluorescence. Potency, µM (series often up to 57.4 µM), for inactives: at the top dose activity, negative = inhibition, usual class: inhibitors. 270,000 compounds, 2.1% hits. Microtubule-associated protein tau (Homo sapiens), P10636; further: potency means the concentration at half of the fitted maximal effect; nearly all actives have a fitted effect of over 55% in size
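K18 P301L tau (15 uM + 0.24 uM Alexa 594-tagged), heparin 20 uM, NaOAc pH 7, 6 h 37 C; ThT 30 uM, 1 h RT, ex 450/em 510 nm.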
TRb-SRC2 inh – qHTS for Inhibitors of the Interaction of Thyroid Hormone Receptor and Steroid Receptor Coregulator 2; 280,000 compounds, 0.065% hits; Potency, µM (series often up to 106 µM), inactives show top-dose activity change, negative = inhibition, hits mostly inhibitors; Thyroid hormone receptor beta (Homo sapiens), P10828; TRbeta-SRC2 peptide binding, fluorescence polarization; receptor liganded with 1 µM T3; AID 1469, 2008;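 further: potency means the concentration at half of the fitted maximal effect; plate controls were bound peptide for no effect and peptide without receptor for full effect; nearly all actives have a fitted effect of over 50% in size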
Target sequence (P10828 whole entry, looked up): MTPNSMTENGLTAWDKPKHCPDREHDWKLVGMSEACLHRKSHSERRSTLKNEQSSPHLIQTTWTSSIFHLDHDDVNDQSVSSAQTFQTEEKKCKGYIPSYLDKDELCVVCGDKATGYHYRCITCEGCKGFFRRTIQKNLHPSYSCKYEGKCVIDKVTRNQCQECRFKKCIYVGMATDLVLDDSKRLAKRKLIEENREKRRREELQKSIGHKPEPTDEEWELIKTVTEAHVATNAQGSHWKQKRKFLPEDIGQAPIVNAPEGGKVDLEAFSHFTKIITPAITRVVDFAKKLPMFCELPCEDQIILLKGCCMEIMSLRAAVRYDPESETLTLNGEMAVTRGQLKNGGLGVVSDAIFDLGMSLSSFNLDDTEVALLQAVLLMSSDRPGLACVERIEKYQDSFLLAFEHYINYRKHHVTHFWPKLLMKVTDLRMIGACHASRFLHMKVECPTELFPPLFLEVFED
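A fluorescence polarization screen tested compounds at multiple concentrations against complex formation between 0.6 uM TRb ligand-binding domain and 20 nM Texas Red SRC2 peptide, with 1 uM T3 present; readout after 5 hr.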
* = called active by the depositor; u = inconclusive; x = no result given; [ ] = dose if it differs, or a comment. A selection: hits, their analogues and other compounds. The true share with any hit is near 4.6%. Unless noted, the call rests on the fitted dose curve; in most records, active means well fitted curve in the direction sought with a large enough effect; inconclusive means small, poorly fitted or top-dose-only effect, or another doubt; inactive means no such curve, though single readings can be large; an effect the other way counts as inactive or inconclusive. Unless noted, on the % scale 0 is the no-effect control and ±100 the full control effect.

SMILES | Tau FP inhib | PNC inhibitor | TR SRC2 fluor cs | Tau fluor cs | Tau ThT inhib | TRb-SRC2 inh
O=C(NNc1c2ccccc2nc2ccccc12)c1cccc(O)c1 | 13% | 7 | -14% | 14µM*[quencher] | 2.8µM* | -6%
COc1ccc(CC(=O)N2CCN(C(=O)c3ccco3)CC2)cc1 | -11% | 7 | 4% | -6% | -12% | -17%
Clc1cccc2sc(N3CCCCC3)nc12 | -2% | -82* | -3% | -6% | -6% | 0%
COC(=O)c1ccc2nccnc2c1 | 1% | x | 1% | -4% | x | -4%
OCC1(CCCc2ccccc2)CCN(Cc2cnc(N3CCOCC3)s2)CC1 | u | x | -3% | -5% | -10% | -2%
CCOc1ccccc1NC(=O)C1CCCN(S(=O)(=O)c2ccc3c(c2)CCCN3C(C)=O)C1 (stereo not given) | 6% | x | -1% | -4% | -6% | -2%
CCCCc1nn(-c2cc(Cl)ccc2OC)c2c1C(=O)CC(C)(C)C2 | 1% | u | 3% | -20% | -15% | 2%
Cn1cnnc1Sc1nc2c(c(=O)n(C)c(=O)n2C)n1Cc1ccccc1Cl | 5% | -92* | -2% | 4% | -7% | -2%
O=C(NC(=S)N(Cc1ccccc1)c1ccccn1)C1CCCCC1 | -7% | -103* | -1% | -7% | -15% | 3%
O=c1cc(O)c2c(=O)n(-c3ccccc3)c3c(c2o1)CCCCCC3 | -7% | -88* | -5% | 4% | -8% | -13%
CCOC(=O)Nc1sc(=S)n(C)c1C | -1% | -12 | -3% | -5% | -14% | -19%
NC(=S)n1[nH]c(-c2ccc([N+](=O)[O-])cc2)c(N=Nc2cccc([N+](=O)[O-])c2)c1=O | -10% | x | -14% | u | 11µM* | 3%
CC(=O)c1c(C(C)=O)c(C)n(-c2ccc(N)c(C)c2)c1C | -1% | u | 45µM*[fluorescent] | 0% | -16% | 22µM*
Cc1ccccc1S(=O)(=O)Cc1ccc(C(=O)NC(C)c2ccc3c(c2)OCCO3)o1 (stereo not given) | -2% | 1 | -3% | -13% | -5% | -9%
CCOC(=O)c1c(NC(=O)CN2CCN(C(=O)c3ccco3)CC2)sc2c1CCCC2 | 4% | -100* | -2% | -7% | u | 7%
CC1CCCCN1S(=O)(=O)c1ccc(S(=O)(=O)N2CCN(c3ccc(F)cc3)CC2)cc1 (stereo not given) | 6% | -114* | -9% | -16% | -8% | -5%
O=C(CSc1nc2ccccc2[nH]1)N1c2ccccc2Sc2ccccc21 | 6% | 33 | u | u | u | -5%
CCOc1ccccc1/C=N/NC(=O)c1cccc(S(=O)(=O)N(CC)CC)c1 | -2% | x | 1% | -19% | -10% | 1%
Cc1ccc(-n2c(SCC(=O)NCc3ccco3)nc3c([nH]c4ccccc43)c2=O)cc1 | -13% | x | -1% | -10% | -2% | 4%
CN1CCN(CC(=O)NC23CC4CC(CC(C4)C2)C3)CC1 | -7% | x | 0% | 8% | x | -8%
Cc1cc(OCc2nc3ccccc3s2)ccc1N | -17% | x | -4% | u | 14µM* | 3%
Cc1ccccc1N1C(=O)C(Cl)=C(N2CCCCCC2)C1=O | u | -16 | -4% | -25% | u | 1%
O=S(=O)(Cc1ccccc1)N1CCCC1 | -4% | -100* | -2% | 1% | -3% | -15%
CCOC(=O)C1=CN(c2cccc(F)c2)C=C(C(=O)OCC)C1c1cc(OC)c(O)c([N+](=O)[O-])c1 | 9% | u | 2% | u | 13µM* | -11%
CC(=O)NCCC(Cc1ccccc1)c1ccco1 (stereo not given) | -2% | -100* | 2% | 0% | -18% | 0%
SMILES | Tau FP inhib | PNC inhibitor | TR SRC2 fluor cs | Tau fluor cs | Tau ThT inhib | TRb-SRC2 inh
COc1ccc2oc(=O)c(-c3nc4ccccc4o3)cc2c1 | 0% | -81* | -1% | -10% | u | -22%
O=C(N/N=C/c1ccc(Cl)cc1Cl)c1n[nH]c2c1CCCC2 | 2% | -84* | -3% | 3% | -2% | -6%
O=C(CCCC(=O)N1CCN(c2ccc([N+](=O)[O-])cc2)CC1)c1ccccc1 | 6% | 19 | -2% | -8% | 2.2µM* | -1%
CC(C)=CCc1c(O)cc2occ(-c3ccc4c(c3)OCO4)c(=O)c2c1O | 8.9µM* | x | 0% | u | -16% | 10%
COc1ccc(/C(C)=N/Nc2nc3ccccc3nc2C)cc1OC | u | x | -5% | u | 13µM* | 9%
Cc1ccc(N(CC(=O)NCc2cccs2)S(=O)(=O)c2cccs2)cc1 | 1% | -83* | -2% | -9% | -4% | -5%
COC(C[C@@H](O)[C@H](C)[C@@H](O)COCc1ccccc1)OC | 1% | x | -2% | -8% | -12% | -6%
CCNC(=O)c1ccc(CSc2ccc(Cl)cc2)cc1 | -8% | -109* | -6% | -2% | u | -7%
CN=CC1=C(O)CC(C)(C)CC1=O | 0% | -16 | -4% | 0% | -3% | -16%
COc1ccccc1CNC(=O)CCN1C(=O)COc2ccccc21 | 0% | 6 | -2% | 2% | 0% | -11%
Cc1cccc(C)c1Nc1c(-c2ccc(O)cc2)nc2sccn12 | 11% | x | 3% | u | u | 1%
COc1cc(C(=O)NC2CCN(Cc3nnnn3Cc3cccs3)CC2)cc(OC)c1OC | -5% | -16 | -1% | -3% | -6% | 3%
CCCCC(=O)NCCc1cc2ccc(OC)cc2[nH]c1=O | 4% | -100* | -1% | 8% | 0% | -5%
Cc1nc(S/C(=C\c2ccc(OCc3ccccc3Cl)cc2)C(=O)O)n[nH]1 | 5% | 44 | -5% | u | u | 8%
CCc1cc(C(=O)O)c(NC(=O)/C=C/c2ccc(OC)cc2)s1 | -2% | x | -9% | u | 13µM* | 8%
CCc1ccc(NC(=O)CC(NCc2cccnc2)C(=O)O)cc1 (stereo not given) | 6% | x | -3% | 2% | 1% | 9%
CN1/C(=C\C(=O)Nc2cccc(Cl)c2)C(C)(C)c2ccccc21 | 8% | u | 0% | 14µM*[quencher] | u | -5%
COC(=O)c1c(-c2ccccc2)csc1NC(=O)c1c(-c2ccccc2)noc1C | 4% | -112* | 2% | -15% | -15% | 9%
